Test [1] is described as follows: qHTS assay to identify small molecule antagonists of the retinoid acid receptor (RAR) signaling pathway - cell viability counter screen (AID 1159551). Note: nearly all actives have a fitted effect of over 35% in size. Note: potency is the fitted concentration of half-maximal effect. The method, boiled down:
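Retinol-stimulated (1 uM final) C3RL4 cells, compound 6 h, 37 C; readout CellTiter-Glo luminescence (ATP) after 30 min RT incubation.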
On the technique in general: qHTS replaces the single test concentration by a dilution series.

Test [2] is described as follows: qHTS assay to identify small molecule agonists of the retinoic acid receptor (RAR) signaling pathway (AID 1159553). In outline:
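Reporter readout comes from luciferase under RARE control in C3RL4 cells; compound exposure lasts 6 hr at 37 C in 5% CO2, and luminescence is recorded following a 30 min room-temperature incubation with reagent.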

Test [3] can be described thus: qHTS assay to identify small molecule antagonists of the estrogen related receptor (ERR) signaling pathway from Tox21 library - cell viability counter screen (AID 1224834). Note: nearly all actives have a fitted effect of over 30% in size. Note: potency is the fitted concentration of half-maximal effect. In outline: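 After 17.5 h of compound exposure at 37 C, ERR cells are incubated with CellTiter-Fluor for 30 min and fluorescence intensity serves as the viability measure.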
In test [4] the target is Luciferin 4-monooxygenase (Photinus pyralis) (UniProt P08659). The experiment in a line: qHTS assay to identify small molecule inhibitors of firefly luciferase (AID 1224835). Note: nearly all actives have a fitted effect of over 25% in size. Note: potency is the fitted concentration of half-maximal effect. In outline: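 Inhibition of purified Photinus luciferase is measured by luminescence. Substrate levels (D-luciferin, ATP) sit at their KM values. Each compound is tested in a concentration series.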

Test [5] in a line: qHTS assay to identify small molecule agonists of the constitutive androstane receptor (CAR) signaling pathway - cell viability counter screen (AID 1224836). Note: nearly all actives have a fitted effect of over 45% in size. Note: potency is the fitted concentration of half-maximal effect. The method, boiled down: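 HepG2 cells stably carrying hCAR and a CYP2B6-2.2kb reporter were plated 4 h, then given compounds at 15 concentrations plus PK11195 (final 0.75 uM). After 23 h at 37 C, viability was read by CellTiter-Fluor fluorescence.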

A short description of test [6]: qHTS assay to identify small molecule antagonists of the constitutive androstane receptor (CAR) signaling pathway - cell viability counter screen (AID 1224837). Note: nearly all actives have a fitted effect of over 45% in size. Note: potency is the fitted concentration of half-maximal effect. In outline:
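Counter screen run in HepG2-CYP2B6-hCAR cells: 4 hr settle, compound titration (15 concentrations) with 50 nM CITCO, 23 hr at 37 C/5% CO2, CellTiter-Fluor fluorescence.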

Test [7] in a line: qHTS assay to identify small molecule antagonists of the estrogen related receptor signaling pathway with the pleiotropic PPARgamma coactivator (PGC) from Tox21 10K library - cell viability counter screen (AID 1224840; active = well fitted cell-killing curve with a large enough effect in the repeat runs, not every such curve was filed as active; note: nearly all actives have a fitted effect of over 40% in size; note: potency is the fitted concentration of half-maximal effect). The method, boiled down: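 Following seeding of 2,000 PGC/ERR cells/well and 6 hours' incubation, test compounds were delivered in DMSO. The plates then sat 17.5 hours at 37 C before a fluorogenic live-cell protease reagent (CellTiter-Fluor) was read after 30 min.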

Test [8] can be described thus: qHTS assay to identify small molecule agonists of the estrogen related receptor signaling pathway with the pleiotropic PPARgamma coactivator (PGC) from Tox21 10K library (AID 1224842). Note: nearly all actives have a fitted effect of over 15% in size. In outline: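 Luminescence from One-Glo (30 min, room temperature) measured after PGC/ERR cells had 18 h at 37 C with pinned compound (23 nL in DMSO). Cells had been seeded at 2,000 per well and pre-incubated 6 h.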

A short description of test [9]: qHTS assay to identify small molecule agonists of the hypoxia (HIF-1) signaling pathway - cell viability counter screen (AID 1224844; calls by dose curve; note: nearly all actives have a fitted effect of over 50% in size; note: potency is the fitted concentration of half-maximal effect). The method, boiled down: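 Cells (HRE-bla ME-180, 2,000 per well) sat 5 hrs at 37C, got compound for 17 hrs, were read for CCF4-AM FRET, and were finally lysed with CellTiter-Glo for a 30 min room-temperature luminescence read.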
Test [10] can be described thus: qHTS assay to identify small molecule agonists of H2AX (AID 1224845; active = well fitted activation curve with a large enough effect in the signal ratio in the repeat runs, not every such curve was filed as active; the % refers to the signal ratio). In outline:
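Phospho-H2AX Ser139 measured by HTRF (ex 320 nm; em 665 and 620 nm) after 24 hr antibody incubation. Compounds, 15 concentrations, 0.76% DMSO, were applied to CHO-K1 cells for 3hr at 37C before lysis.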

Test [11] addresses Nuclear receptor subfamily 1 group I member 3 (Homo sapiens) (UniProt Q14994). The experiment in a line: qHTS assay to identify small molecule antagonists of the constitutive androstane receptor (CAR) signaling pathway (AID 1224838). Note: nearly all actives have a fitted effect of over 40% in size. In outline: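 Cell line: HepG2 double-stable for hCAR and CYP2B6-2.2kb reporter. Agonist: CITCO, 50 nM final. Compounds: 15 concentrations, 24 h, 37 C. Detection: ONE-Glo luminescence.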

Test [12] shares this target. The test is described as follows: qHTS assay to identify small molecule agonists of the constitutive androstane receptor (CAR) signaling pathway (AID 1224839). For activation: series mostly up to about 92 µM. Note: nearly all actives have a fitted effect of over 15% in size. Note: potency is the fitted concentration of half-maximal effect. The method, boiled down: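 HepG2 cells stably expressing hCAR and a CYP2B6-2.2kb luciferase reporter were treated with compounds at 15 concentrations plus 0.75 uM PK11195 (final) for 24 h at 37 C; luminescence was read after ONE-Glo addition.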

Test [13] concerns the target Thyrotropin receptor (Homo sapiens) (UniProt P16473). The experiment in a line: qHTS assay to identify small molecule agonists of the thyroid stimulating hormone receptor (TSHR) signaling pathway (AID 1224843; calls by dose curve; note: nearly all actives have a fitted effect of over 45% in size; note: potency is the fitted concentration of half-maximal effect). The method, boiled down:
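Screening of the Tox21 10K collection used HEK293 cells engineered with TSHR at 800 cells per well. After a 30-min room-temperature compound exposure, HTRF cAMP reagents were added and fluorescence recorded 1 h later.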

Test [14] in a line: qHTS assay to identify small molecule antagonists of the estrogen related receptor (ERR) signaling pathway - cell viability counter screen (AID 1224818). Note: series mostly up to about 46 µM. In outline: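 After a 6 h pre-incubation, ERR cells were dosed by pin tool with compounds, positive/negative controls or DMSO alone. Following 17.5 h at 37 C and 30 min with CellTiter-Fluor, fluorescence was recorded.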
Test [15] in a line: qHTS assay to identify small molecule antagonists of the estrogen related receptor (ERR) signaling pathway (AID 1224819;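 note: luminescence from an ERR-driven luciferase reporter measured with One-Glo reagent; series mostly up to about 46 µM; nearly all actives have a fitted effect of over 50% in size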). The method, boiled down: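 Luminescence readout (One-Glo, 30 min, RT) of ERR cell line after 18 h compound exposure at 37 C; cells seeded 2,000/well, pre-incubated 6 h, compounds pinned from DMSO stocks.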
Test [16] is described as follows: qHTS assay to identify small molecule agonists of the estrogen related receptor (ERR) signaling pathway (AID 1224820). The method, boiled down:
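ERR reporter cell line (from NTP), 2,000 cells/well, incubated 6 h before compound addition, then 18 h at 37 C. Luminescence measured 30 min after One-Glo reagent at room temperature.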

In test [17] the test system is estrogen-related receptor alpha (ERRalpha) with PGC-1alpha coactivator, human. The test is described as follows: qHTS assay to identify small molecule antagonists of the estrogen related receptor signaling pathway with the pleiotropic PPARgamma coactivator (PGC) (AID 1224821; calls by dose curve;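 note: series mostly up to about 46 µM; lower luminescence signal means antagonism of PGC/ERR signalling; nearly all actives have a fitted effect of over 50% in size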). In outline:
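PGC/ERR reporter cell line, plated 6 h before compound addition, then exposed 18 h at 37 °C. Luciferase activity read by luminescence 30 min after One-Glo addition; decrease indicates antagonism.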

Test [18] in a line: qHTS assay to identify small molecule agonists of the estrogen related receptor signaling pathway with the pleiotropic PPARgamma coactivator (PGC) (AID 1224823). The method, boiled down: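 PGC/ERR reporter cells seeded 6 h, then exposed to compounds (23 nL in DMSO) for 18 h at 37 C. One-Glo luciferase luminescence read after 30 min at room temperature.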
The nature of test [19]: qHTS assay to identify small molecule antagonists of the estrogen related receptor signaling pathway with the pleiotropic PPARgamma coactivator (PGC) from Tox21 10K library (AID 1224841; call rule not given here; note: actives are mostly falling curves and most rising ones were filed inactive; nearly all actives have a fitted effect of over 50% in size; note: potency is the fitted concentration of half-maximal effect). In outline: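 qHTS antagonist format: PGC/ERR cells, 2k/well, compound in DMSO by pin transfer after 6 h attachment, 18 h treatment at 37 C, One-Glo luminescence read at 30 min.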

The structures appear in SMILES notation. Records with an inconclusive call do not appear. A structure can be active in one record and inactive in another. Active and inactive are the calls of the source. Unless noted, calls come from the whole dose curve; as a rule, active = well fitted curve in the direction sought with a large enough effect in the repeat runs; inconclusive = weak or mixed curves; inactive = no such curve, though single readings can be large; an effect the other way counts as inactive or inconclusive.

Chain of Luciferin 4-monooxygenase (Photinus pyralis) (P08659 whole entry, looked up): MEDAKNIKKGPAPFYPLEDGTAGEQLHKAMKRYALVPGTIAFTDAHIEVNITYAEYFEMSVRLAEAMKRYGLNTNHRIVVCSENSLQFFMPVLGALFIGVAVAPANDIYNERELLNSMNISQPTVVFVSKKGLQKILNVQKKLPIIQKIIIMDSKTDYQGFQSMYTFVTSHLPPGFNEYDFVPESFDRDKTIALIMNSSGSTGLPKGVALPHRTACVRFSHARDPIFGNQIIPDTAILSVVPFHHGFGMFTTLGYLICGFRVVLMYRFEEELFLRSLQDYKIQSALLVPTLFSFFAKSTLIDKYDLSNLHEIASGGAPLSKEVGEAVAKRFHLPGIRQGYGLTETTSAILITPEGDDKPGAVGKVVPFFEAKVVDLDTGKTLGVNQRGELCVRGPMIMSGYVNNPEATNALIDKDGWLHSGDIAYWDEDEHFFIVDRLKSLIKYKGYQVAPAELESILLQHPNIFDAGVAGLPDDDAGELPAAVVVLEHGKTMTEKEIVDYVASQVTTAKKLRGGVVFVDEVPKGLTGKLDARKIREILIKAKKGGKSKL
Chain of Nuclear receptor subfamily 1 group I member 3 (Homo sapiens) (Q14994 whole entry, looked up): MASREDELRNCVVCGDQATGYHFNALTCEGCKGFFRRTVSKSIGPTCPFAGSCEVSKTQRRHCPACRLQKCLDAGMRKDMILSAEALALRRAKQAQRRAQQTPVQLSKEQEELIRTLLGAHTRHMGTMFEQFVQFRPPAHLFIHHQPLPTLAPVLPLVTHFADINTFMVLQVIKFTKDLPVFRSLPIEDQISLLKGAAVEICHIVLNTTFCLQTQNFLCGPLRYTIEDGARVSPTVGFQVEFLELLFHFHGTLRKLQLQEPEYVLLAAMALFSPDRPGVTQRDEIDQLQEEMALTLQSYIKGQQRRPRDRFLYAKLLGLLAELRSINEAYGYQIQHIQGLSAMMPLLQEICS
Chain of Thyrotropin receptor (Homo sapiens) (P16473 whole entry, looked up): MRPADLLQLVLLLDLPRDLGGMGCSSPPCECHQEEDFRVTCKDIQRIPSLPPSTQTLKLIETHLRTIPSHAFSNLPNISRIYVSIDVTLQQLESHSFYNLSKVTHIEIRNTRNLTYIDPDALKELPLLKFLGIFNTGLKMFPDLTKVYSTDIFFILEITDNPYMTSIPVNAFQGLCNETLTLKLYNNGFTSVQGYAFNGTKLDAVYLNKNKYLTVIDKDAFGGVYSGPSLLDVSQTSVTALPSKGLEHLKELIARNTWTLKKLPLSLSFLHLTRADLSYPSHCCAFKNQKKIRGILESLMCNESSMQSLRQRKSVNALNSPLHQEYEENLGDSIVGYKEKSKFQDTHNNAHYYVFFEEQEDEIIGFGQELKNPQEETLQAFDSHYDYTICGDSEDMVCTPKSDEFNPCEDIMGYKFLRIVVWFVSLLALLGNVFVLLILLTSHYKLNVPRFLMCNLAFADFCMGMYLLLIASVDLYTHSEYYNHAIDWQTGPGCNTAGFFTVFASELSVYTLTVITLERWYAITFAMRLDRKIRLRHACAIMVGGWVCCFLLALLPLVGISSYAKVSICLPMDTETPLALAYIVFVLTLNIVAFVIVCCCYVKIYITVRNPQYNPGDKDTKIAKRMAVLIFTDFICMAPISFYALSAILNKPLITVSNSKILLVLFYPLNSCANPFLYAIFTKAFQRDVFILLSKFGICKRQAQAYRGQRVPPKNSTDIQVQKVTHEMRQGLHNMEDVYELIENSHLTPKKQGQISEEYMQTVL

On to `COC(=O)N(C(=O)N1CO[C@@]2(C(=O)OC)Cc3cc(Cl)ccc3C2=N1)c1ccc(OC(F)(F)F)cc1`, for which the Potency entry in test [1], in test [2], in [3], in test [4], in [5] and in test [6] was “inactive” in each case. Besides, the Potency result in [7], in test [8], in test [9] and in [10] was “inactive” in each case.

For `Oc1ccc(I)cc1`, the Potency result in test [1], in test [3], in [4], in test [5], in test [6] and in [11] was “inactive” in each case. The Potency entry in test [12], in test [7], in [13], in [9] and in [10] was “inactive” in each case.

For `CC(C)CCCCCCCOP(=O)(Oc1ccccc1)Oc1ccccc1`, the Potency entry in [1], in test [3], in [4], in test [5], in [6] and in test [11] was “inactive” each time. The Potency result in test [7], in [8] and in test [9] was “inactive” throughout. The Potency is 27.4 µM (active) in [12] and 24.5 µM (active) in test [13].

On to `ClC(Cl)=C(Cl)Cl`, for which the Potency result in test [1], in test [3], in [4], in test [5], in test [6] and in test [11] was “inactive” throughout. The Potency entry in test [12], in test [7], in test [13], in [9] and in [10] was “inactive” each time.

For `CC(=[OH+])/C=C(/C)[O-].CC(=[OH+])/C=C(\C)[O-].CC(=[OH+])/C=C(\C)[O-].[Fe]`, the Potency result in [1], in test [3], in [5], in test [6], in test [7] and in [10] was “inactive” each time. The Potency in test [4] was 39.9 µM (active).

For `CS(=O)(=O)c1ccc(C(=O)C2C(=O)CCCC2=O)c([N+](=O)[O-])c1`, the Potency result in [1], in test [15], in test [17], in test [3], in test [4] and in test [5] was “inactive” throughout. The Potency entry in test [6], in test [12], in test [7] and in [8] was “inactive” throughout. The call in test [14], in [16] and in [18] was inactive. Further, the Potency in test [19] was 31.2 µM (active).

With `[Hg+2].[I-].[I-]`, the Potency in test [1] was 10.9 µM (active); in [3], 6.86 µM (active); in [4], 4.48 µM (active); in [5], 34.4 µM (active); in test [6], 30.6 µM (active); in test [7], 4.33 µM (active). Further, the Potency in test [9] is 1.95 µM (active). Also, the Potency entry in test [12] was “inactive”.

In the case of `CCOc1cc(C(C)(C)C)ccc1C1COC(c2c(F)cccc2F)=N1` (stereo not given), the Potency entry in test [1], in test [2], in [3], in test [4], in test [5] and in test [11] was “inactive” throughout. For the same molecule, the Potency result in test [7], in test [8] and in [10] was “inactive” throughout. For the same molecule, the Potency in [12] was 18.6 µM (active).

`CN(CCCC(=O)c1cccnc1)N=O`: the Potency result in test [1], in test [3], in test [4], in test [5], in test [12] and in test [7] was “inactive” in each case. The Potency result in [13], in test [9] and in test [10] was “inactive” in each case.

Turning to `C[C@]12Cc3nonc3C[C@@H]1CC[C@@H]1[C@@H]2CC[C@@]2(C)[C@H]1CC[C@]2(C)O`, the Potency result in [1], in [2], in [4], in [5], in test [6] and in test [8] was “inactive” throughout. For the same molecule, the Potency entry in [13] and in [10] was “inactive” in each case. Also, the Potency is 29.8 µM (active) in [3] and 26.8 µM (active) in test [9].

Take `C=COCCCl`: the Potency entry in test [1], in test [3], in [4], in test [5], in test [11] and in [12] was “inactive” each time. Also, the Potency result in [7], in test [19], in test [8], in [13], in test [9] and in [10] was “inactive” throughout.

`COc1cc(N)c(Cl)cc1C(=O)NC1CN2CCC1CC2` (stereo not given): the Potency entry in test [1], in [3], in test [4], in test [5], in test [6] and in test [11] was “inactive” each time. The Potency result in [12], in [7], in test [13], in test [9] and in test [10] was “inactive” each time.

On to `CC(C)CC(C)N` (stereo not given), for which the Potency result in test [1], in test [3], in test [4], in [5], in test [6] and in [7] was “inactive” throughout. The Potency result in [19], in test [8], in [13], in test [9] and in [10] was “inactive” each time.

As for `O=S(=O)(c1ccc(Cl)cc1)c1ccc(Cl)cc1`, the Potency entry in test [1], in test [4], in test [5], in test [6], in test [11] and in test [7] was “inactive” each time. In addition, the Potency entry in test [8] and in test [9] was “inactive” in each case. Further, the molecule was classed as inactive in test [14], in test [16] and in [18]. In [12], the Potency was 49.2 µM (active).

With `C[C@@H]1O[C@@H](O[C@@H]2C=C3CC[C@@H]4[C@H](CC[C@]5(C)[C@@H](c6ccc(=O)oc6)CC[C@]45O)[C@@]3(C)CC2)[C@H](O)[C@H](O)[C@H]1O`, the Potency entry in test [1], in test [2], in test [4], in test [12], in test [8] and in test [10] was “inactive” in each case. The Potency in [3] was 0.0298 µM (active); in [5] it was 0.119 µM (active); in test [19], 0.0237 µM (active); in test [9], 0.0268 µM (active).

As to `COc1ccc(N)cc1N`, the Potency entry in [1], in test [8] and in [9] was “inactive” throughout. Further, the Potency in test [3] is 31.6 µM (active); in test [4], 41.2 µM (active); in test [5], 63.1 µM (active); in test [6], 70.8 µM (active); in test [7], 28.2 µM (active) and inactive.

As for `C1CCC2CCCCC2C1` (stereo not given), the Potency result in test [1], in test [3], in [4], in [5], in test [6] and in [11] was “inactive” each time. Also, the Potency result in test [12], in [7], in test [8] and in test [9] was “inactive” throughout.

The values above are taken from PubChem BioAssay (Tox21).
